Laboratory results reported in PubChem BioAssay AID1159580 (chemical genetic matrix, 2015).
The campaign covered roughly 5,500 compounds. About 2,000 (36%) were called active. Not shown: some 18% with an inconclusive outcome. Cut-off read from the data, not from the text of the source: active = normalized growth mostly below about 0.91 (no sharp cut-off); inconclusive = no clear call, values can overlap the other calls; inactive = mostly above about 0.92. This is one part of the list.

Assay: chemical genetic growth profiling, strain panel (AID 1159580);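 note: tested at 20 µM; growth read once vehicle control cultures reached saturation at 30 °C; 1 = growth at the plate median or of vehicle wells; lower values mean less growth of the strain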
Conditions: growth OD

Measured: normalized growth

COc1ccc(-c2cc(=O)c3c(O)cc(O[C@@H]4O[C@H](CO[C@H]5O[C@H](C)[C@@H](O)[C@H](O)[C@@H]5O)[C@@H](O)[C@H](O)[C@H]4O)cc3o2)cc1O
inactive: S. cerevisiae deletion strains, locus YKL009W, strain mrt4, active compounds read low 0.981 | S. cerevisiae deletion strains, locus YKL068W, active compounds read low 0.973 | S. cerevisiae deletion strains, locus YKL085W, strain MDH1 (second series), active compounds read low 0.991 | S. cerevisiae deletion strains, locus YKL085W, strain MDH1, active compounds read low 0.991 | S. cerevisiae deletion strains, locus YKL160W, strain elf1, active compounds read low 1 | S. cerevisiae deletion strains, locus YKL190W, strain CNB1, active compounds read low 0.994 | S. cerevisiae deletion strains, locus YKR001C, strain vps1, active compounds read low 1.02 | S. cerevisiae deletion strains, locus YKR026C, strain gcn3, active compounds read low 1.01 | S. cerevisiae deletion strains, locus YKR091W, strain srl3, active compounds read low 1.02 | S. cerevisiae deletion strains, locus YLL001W, strain dnm1, active compounds read low 1 | S. cerevisiae deletion strains, locus YLL026W, active compounds read low 1.01 | S. cerevisiae deletion strains, locus YLL041C, strain sdh2, active compounds read low 1.01 | S. cerevisiae deletion strains, locus YLR027C, strain aat2, active compounds read low 1.01 | S. cerevisiae deletion strains, locus YLR039C, strain RIC1, active compounds read low 0.954 | S. cerevisiae deletion strains, locus YLR058C, strain SHM2, active compounds read low 0.986 | S. cerevisiae deletion strains, locus YLR102C, strain apc9, active compounds read low 0.996 | S. cerevisiae deletion strains, locus YLR113W, strain HOG1, active compounds read low 1.03 | S. cerevisiae deletion strains, locus YLR221C, strain rsa3, active compounds read low 1.01 | S. cerevisiae deletion strains, locus YLR258W, strain gsy2, active compounds read low 1.03 | S. cerevisiae deletion strains, locus YLR262C, strain YPT6 (second series), active compounds read low 1.03 | S. cerevisiae deletion strains, locus YLR262C, strain YPT6, active compounds read low 0.949 | S. cerevisiae deletion strains, locus YLR268W, strain sec22, active compounds read low 1 | S. cerevisiae deletion strains, locus YLR320W, strain mms22, active compounds read low 1.03 | S. cerevisiae deletion strains, locus YLR330W, strain CHS5, active compounds read low 0.981 | S. cerevisiae deletion strains, locus YLR342W, strain FKS1 (second series), active compounds read low 1.01 | S. cerevisiae deletion strains, locus YLR342W, strain FKS1, active compounds read low 1.03 | S. cerevisiae deletion strains, locus YLR357W, strain rsc2, active compounds read low 1.03 | S. cerevisiae deletion strains, locus YLR370C, strain arc18, active compounds read low 1.01 | S. cerevisiae deletion strains, locus YLR371W, strain rom2, active compounds read low 0.999 | S. cerevisiae deletion strains, locus YLR384C, strain iki3, active compounds read low 1.03 | S. cerevisiae deletion strains, locus YLR418C, strain cdc73, active compounds read low 0.979 | S. cerevisiae deletion strains, locus YML016C, strain PPZ1, active compounds read low 0.994 | S. cerevisiae deletion strains, locus YML032C, strain rad52, active compounds read low 1.02 | S. cerevisiae deletion strains, locus YML120C, strain ndi1, active compounds read low 1.01 | S. cerevisiae deletion strains, locus YML124C, strain tub3, active compounds read low 1 | S. cerevisiae deletion strains, locus YMR058W, strain fet3, active compounds read low 1.01 | S. cerevisiae deletion strains, locus YMR078C, strain ctf18, active compounds read low 0.993 | S. cerevisiae deletion strains, locus YMR125W, strain sto1, active compounds read low 1.03 | S. cerevisiae deletion strains, locus YMR129W, active compounds read low 1 | S. cerevisiae deletion strains, locus YMR205C, strain PFK2, active compounds read low 1.03 | S. cerevisiae deletion strains, locus YMR223W, strain ubp8, active compounds read low 0.989 | S. cerevisiae deletion strains, locus YMR231W, strain pep5, active compounds read low 1.02 | S. cerevisiae deletion strains, locus YMR307W, strain GAS1, active compounds read low 1.07 | S. cerevisiae deletion strains, locus YNL067W, strain RPL9B, active compounds read low 1.04 | S. cerevisiae deletion strains, locus YNL071W, strain lat1, active compounds read low 1.03 | S. cerevisiae deletion strains, locus YNL128W, strain TEP1, active compounds read low 1.01 | S. cerevisiae deletion strains, locus YNL183C, strain NPR1, active compounds read low 0.989 | S. cerevisiae deletion strains, locus YNL209W, strain ssb2, active compounds read low 1.01 | S. cerevisiae deletion strains, locus YNL233W, strain BNI4, active compounds read low 1.01 | S. cerevisiae deletion strains, locus YNL248C, strain rpa49, active compounds read low 1 | S. cerevisiae deletion strains, locus YNL250W, strain rad50, active compounds read low 1 | S. cerevisiae deletion strains, locus YNL271C, strain bni1, active compounds read low 0.999 | S. cerevisiae deletion strains, locus YNL298W, strain CLA4, active compounds read low 0.985 | S. cerevisiae deletion strains, locus YNL307C, strain MCK1, active compounds read low 1 | S. cerevisiae deletion strains, locus YNL322C, strain KRE1 (second series), active compounds read low 1.02 | S. cerevisiae deletion strains, locus YNL322C, strain KRE1, active compounds read low 1 | S. cerevisiae deletion strains, locus YNR049C, strain mso1, active compounds read low 1.01 | S. cerevisiae deletion strains, locus YNR052C, strain pop2, active compounds read low 1 | S. cerevisiae deletion strains, locus YOL006C, strain TOP1, active compounds read low 1.08 | S. cerevisiae deletion strains, locus YOL012C, strain htz1 1.47 | S. cerevisiae deletion strains, locus YOL147C, strain pex11, active compounds read low 0.974 | S. cerevisiae deletion strains, locus YOR001W, strain rrp6, active compounds read low 1.03 | S. cerevisiae deletion strains, locus YOR061W, strain CKA2, active compounds read low 0.993 | S. cerevisiae deletion strains, locus YOR069W, strain VPS5, active compounds read low 0.987 | S. cerevisiae deletion strains, locus YOR070C, strain gyp1, active compounds read low 1.02 | S. cerevisiae deletion strains, locus YOR080W, strain dia2, active compounds read low 1.03 | S. cerevisiae deletion strains, locus YOR083W, strain WHI5, active compounds read low 0.992 | S. cerevisiae deletion strains, locus YOR106W, strain vam3, active compounds read low 0.983 | S. cerevisiae deletion strains, locus YOR136W, strain idh2, active compounds read low 1.01 | S. cerevisiae deletion strains, locus YOR144C, strain elg1, active compounds read low 1 | S. cerevisiae deletion strains, locus YOR184W, strain ser1, active compounds read low 1.01 | S. cerevisiae deletion strains, locus YOR231W, strain MKK1, active compounds read low 1 | S. cerevisiae deletion strains, locus YOR265W, strain rbl2, active compounds read low 1.02 | S. cerevisiae deletion strains, locus YOR270C, strain vph1, active compounds read low 0.983 | S. cerevisiae deletion strains, locus YOR290C, strain snf2, active compounds read low 1.02 | S. cerevisiae deletion strains, locus YOR316C, strain cot1, active compounds read low 0.997 | S. cerevisiae deletion strains, locus YPL051W, strain arl3, active compounds read low 1.01 | S. cerevisiae deletion strains, locus YPL055C, strain LGE1, active compounds read low 1.07 | S. cerevisiae deletion strains, locus YPL078C, strain atp4, active compounds read low 0.998 | S. cerevisiae deletion strains, locus YPL106C, strain sse1, active compounds read low 1.05 | S. cerevisiae deletion strains, locus YPL240C, strain hsp82, active compounds read low 1.03 | S. cerevisiae deletion strains, locus YPL241C, strain CIN2, active compounds read low 0.986 | S. cerevisiae deletion strains, locus YPL256C, strain CLN2, active compounds read low 0.987 | S. cerevisiae deletion strains, locus YPR119W, strain clb2, active compounds read low 1 | S. cerevisiae deletion strains, locus YPR141C, strain kar3, active compounds read low 0.972 | S. cerevisiae deletion strains, locus YPR163C, strain tif3, active compounds read low 0.992 | S. cerevisiae deletion strains, locus YPR167C, strain met16, active compounds read low 1.01 | S. cerevisiae deletion strains, strain wtn01, active compounds read low 0.997 | S. cerevisiae strains, strain wild type, active compounds read low 1
